# Source: the supplement of paper PMC10849652
# About 7,900 targets were measured; listed, in parts, are those with a hit and a random draw of the rest. About 0.6% of all pairs of compound and target were hits. Values without a mark were called inactive.
# Experiments:
# Assay in all cases: log2 fold change, soluble protein after heating vs DMSO (PISA); higher = thermal stabilisation; K562 cells, 10 uM, 30 min; active = over 0.2 and 3.5 SD of the protein, either way, in both replicates (recomputed)
# erlotinib = compound: C#Cc1cccc(Nc2ncnc3cc(OCCOC)c(OCCOC)cc23)c1 [erlotinib]
# Procedure, shortened: (§1)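 K562 cells at 2×10^6 cells/mL were given 10 μM compound for 30 min. Aliquots then went through 3 min of heating across 48°C-58°C, were pooled, and were extracted in PBS with 0.5% NP-40 at 4°C, and the supernatant after 21,000xg for 90 min was quantified by TMTpro 16plex LC-MS/MS with channel sums equalised. Thermal stability relative to control samples, from duplicates, is given as log2 fold change.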
# [1] = compound: C/C(=N\NC(=O)C1=CC(=CC=C1)S(=O)(=O)N2CCOCC2)/C3=C(C=CC(=C3)Cl)O
# Procedure, shortened: as §1
# [2] = compound: C1=CC(=C(C=C1Cl)C2=NC3=NC=CN=C3C(=N2)NC4=CC=NC=C4)F
# Procedure, shortened: as §1
# [3] = compound: C1=CC(=CC=C1C2=NC3=C(N2)C=C(C=C3)C(=O)N)OC4=CC=C(C=C4)Cl
# Procedure, shortened: as §1
# [4] = compound: C1=CC2=C(C=CC(=C2)/C=C\3/C(=O)NC(=NCC4=CC=CS4)S3)N=C1
# Procedure, shortened: as §1
# [5] = compound: C1=CC2=NC=CN=C2C=C1/C=C/3\C(=O)NC(=O)S3
# Procedure, shortened: as §1
# [6] = compound: C1=CC=C(C=C1)C2=NC(=C(N2)C3=CC=NC=C3)C4=CC(=C(C=C4)Cl)O
# Procedure, shortened: as §1
# [7] = compound: C1=CC=C2C(=C1)C3=NNC4=CC=CC(=C43)C2=O
# Procedure, shortened: as §1
# [8] = compound: C1CCN(C1)C(=O)NC2=CC=CC(=C2)NC3=NC=C(C(=N3)NCCC4=CN=CN4)Br
# Procedure, shortened: as §1
# [9] = compound: C1CN(CCC1(CC2=CC=C(C=C2)Cl)N)C3=NC=NC4=C3C=CN4
# Procedure, shortened: as §1
# IRAK-1-4 Inhibitor I = compound: C1COCCN1CCN2C3=CC=CC=C3N=C2NC(=O)C4=CC(=CC=C4)[N+](=O)[O-] [IRAK-1-4 Inhibitor I]
# Procedure, shortened: as §1
# ibrutinib = compound: C=CC(=O)N1CCC[C@@H](n2nc(-c3ccc(Oc4ccccc4)cc3)c3c(N)ncnc32)C1 [ibrutinib]
# Procedure, shortened: as §1
# [10] = compound: CC(=O)c1cnc2ccc(-c3cc(Cl)c(O)c(Cl)c3)nc2c1N[C@H]1CC[C@H](CN(C)C)CC1
# Procedure, shortened: as §1
# ralimetinib = compound: CC(C)(C)Cn1c(N)nc2ccc(-c3[nH]c(C(C)(C)C)nc3-c3ccc(F)cc3)nc21 [ralimetinib]
# Procedure, shortened: as §1
# [11] = compound: CC(C)(O)CC(=O)NCCn1ccc2ncnc(Nc3ccc(Oc4cccc(C(F)(F)F)c4)c(Cl)c3)c21
# Procedure, shortened: as §1
# [12] = compound: CC(C)C1=C2N=C(C=C(N2N=C1)NCC3=CC=CC=C3)NCCCCCCN
# Procedure, shortened: as §1
# [13] = compound: CC(C)C[C@@H](C=O)NC(=O)[C@H](CC(C)C)NC(=O)[C@H](CC(C)C)NC(=O)OCc1ccccc1
# Procedure, shortened: as §1
# pinometostat = compound: CC(C)N(C[C@H]1O[C@@H](n2cnc3c(N)ncnc32)[C@H](O)[C@@H]1O)[C@H]1C[C@@H](CCc2nc3cc(C(C)(C)C)ccc3[nH]2)C1 [pinometostat]
# Procedure, shortened: as §1
# [14] = compound: CC1=C(C(CC(=O)N1)C2=CC=C(C=C2)C(F)(F)F)C(=O)NC3=C(C=C4C(=C3)C=NN4)F
# Procedure, shortened: as §1
# [15] = compound: CC1=C(C2=C(C=C1)C(=O)C3=CC=CC=C3N2CCCN)C
# Procedure, shortened: as §1
# Sequence of UniProt O94925 (O94925 whole entry, looked up): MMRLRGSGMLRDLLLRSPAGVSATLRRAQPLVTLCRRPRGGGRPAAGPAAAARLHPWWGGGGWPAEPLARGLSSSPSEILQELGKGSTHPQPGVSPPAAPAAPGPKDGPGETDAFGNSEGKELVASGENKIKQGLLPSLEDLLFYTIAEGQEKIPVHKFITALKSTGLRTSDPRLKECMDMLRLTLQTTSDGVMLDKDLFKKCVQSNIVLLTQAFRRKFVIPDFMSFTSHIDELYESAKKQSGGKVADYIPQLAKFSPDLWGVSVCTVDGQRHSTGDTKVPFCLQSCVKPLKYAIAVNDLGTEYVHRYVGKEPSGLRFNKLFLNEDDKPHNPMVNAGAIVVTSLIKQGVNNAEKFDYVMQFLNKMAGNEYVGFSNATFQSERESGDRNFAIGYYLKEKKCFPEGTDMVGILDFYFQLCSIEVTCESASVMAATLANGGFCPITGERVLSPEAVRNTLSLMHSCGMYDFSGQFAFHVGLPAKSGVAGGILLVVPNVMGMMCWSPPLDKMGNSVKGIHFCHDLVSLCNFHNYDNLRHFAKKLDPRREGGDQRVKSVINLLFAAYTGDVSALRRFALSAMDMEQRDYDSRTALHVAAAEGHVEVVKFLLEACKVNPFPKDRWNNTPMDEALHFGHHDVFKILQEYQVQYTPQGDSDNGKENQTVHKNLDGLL
# Sequence of UniProt Q9Y692 (Q9Y692 whole entry, looked up): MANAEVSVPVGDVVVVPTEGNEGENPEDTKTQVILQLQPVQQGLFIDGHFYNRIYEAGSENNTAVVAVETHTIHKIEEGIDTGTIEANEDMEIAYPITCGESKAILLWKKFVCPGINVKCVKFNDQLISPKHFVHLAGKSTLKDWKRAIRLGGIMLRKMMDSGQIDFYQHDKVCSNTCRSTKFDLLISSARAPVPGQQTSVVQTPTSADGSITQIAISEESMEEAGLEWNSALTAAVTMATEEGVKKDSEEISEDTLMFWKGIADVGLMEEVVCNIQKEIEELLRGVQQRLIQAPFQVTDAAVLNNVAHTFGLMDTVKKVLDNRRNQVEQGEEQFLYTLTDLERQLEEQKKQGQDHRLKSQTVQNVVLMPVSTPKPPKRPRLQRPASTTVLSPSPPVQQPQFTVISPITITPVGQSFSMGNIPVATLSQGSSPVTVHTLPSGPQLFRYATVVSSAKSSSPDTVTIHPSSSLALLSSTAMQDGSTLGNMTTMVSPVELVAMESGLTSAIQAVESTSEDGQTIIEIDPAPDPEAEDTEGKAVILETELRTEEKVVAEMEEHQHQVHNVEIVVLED
# Sequence of UniProt Q92538 (Q92538 whole entry, looked up): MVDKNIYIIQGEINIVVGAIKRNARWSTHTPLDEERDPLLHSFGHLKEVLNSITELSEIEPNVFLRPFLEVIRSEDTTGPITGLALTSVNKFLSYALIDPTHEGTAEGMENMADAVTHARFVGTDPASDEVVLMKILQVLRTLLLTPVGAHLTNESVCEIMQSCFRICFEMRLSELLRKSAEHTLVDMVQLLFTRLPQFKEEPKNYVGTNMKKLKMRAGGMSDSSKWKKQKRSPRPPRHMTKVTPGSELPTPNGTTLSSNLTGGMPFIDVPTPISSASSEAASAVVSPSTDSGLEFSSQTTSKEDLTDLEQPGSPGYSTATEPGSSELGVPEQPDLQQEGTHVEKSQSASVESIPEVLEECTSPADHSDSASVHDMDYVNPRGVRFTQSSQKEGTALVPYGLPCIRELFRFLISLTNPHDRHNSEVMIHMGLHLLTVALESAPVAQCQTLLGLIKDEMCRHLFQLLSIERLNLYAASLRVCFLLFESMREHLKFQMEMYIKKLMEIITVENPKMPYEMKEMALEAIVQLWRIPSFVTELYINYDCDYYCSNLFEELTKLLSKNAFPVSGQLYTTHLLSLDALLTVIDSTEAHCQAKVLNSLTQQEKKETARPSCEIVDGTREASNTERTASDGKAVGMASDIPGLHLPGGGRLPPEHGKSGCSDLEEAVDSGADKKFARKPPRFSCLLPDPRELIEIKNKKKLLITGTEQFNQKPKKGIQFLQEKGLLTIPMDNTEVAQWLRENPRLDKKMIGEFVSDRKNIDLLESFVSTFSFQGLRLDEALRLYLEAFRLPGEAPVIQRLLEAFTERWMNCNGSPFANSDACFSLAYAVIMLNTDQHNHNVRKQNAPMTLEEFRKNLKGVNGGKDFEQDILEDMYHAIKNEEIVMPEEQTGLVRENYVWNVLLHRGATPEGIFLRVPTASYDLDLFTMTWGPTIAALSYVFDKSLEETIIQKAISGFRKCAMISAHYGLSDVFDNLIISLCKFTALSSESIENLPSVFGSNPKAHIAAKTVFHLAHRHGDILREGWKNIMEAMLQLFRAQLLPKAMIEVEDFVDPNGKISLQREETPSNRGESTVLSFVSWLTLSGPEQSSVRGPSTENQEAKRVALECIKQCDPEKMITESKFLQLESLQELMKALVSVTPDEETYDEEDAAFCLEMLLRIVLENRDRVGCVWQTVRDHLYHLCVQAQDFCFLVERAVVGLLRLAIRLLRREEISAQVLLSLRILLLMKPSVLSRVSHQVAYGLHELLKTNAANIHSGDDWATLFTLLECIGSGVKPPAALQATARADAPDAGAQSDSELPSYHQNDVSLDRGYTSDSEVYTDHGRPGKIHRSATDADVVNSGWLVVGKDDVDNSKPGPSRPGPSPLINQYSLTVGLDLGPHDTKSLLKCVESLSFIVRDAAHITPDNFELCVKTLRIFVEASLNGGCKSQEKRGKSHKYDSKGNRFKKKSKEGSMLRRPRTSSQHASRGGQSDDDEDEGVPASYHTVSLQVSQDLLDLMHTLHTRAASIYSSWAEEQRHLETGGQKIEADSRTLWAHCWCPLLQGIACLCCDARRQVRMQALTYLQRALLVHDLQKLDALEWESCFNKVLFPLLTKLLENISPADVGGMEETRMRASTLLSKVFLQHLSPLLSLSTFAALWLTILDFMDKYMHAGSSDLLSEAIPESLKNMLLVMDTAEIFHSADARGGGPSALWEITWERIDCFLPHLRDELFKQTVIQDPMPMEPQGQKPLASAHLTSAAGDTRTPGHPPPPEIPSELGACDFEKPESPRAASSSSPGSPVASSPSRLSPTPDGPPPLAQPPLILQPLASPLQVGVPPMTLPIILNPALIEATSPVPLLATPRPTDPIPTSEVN
# Sequence of UniProt O00291 (O00291 whole entry, looked up): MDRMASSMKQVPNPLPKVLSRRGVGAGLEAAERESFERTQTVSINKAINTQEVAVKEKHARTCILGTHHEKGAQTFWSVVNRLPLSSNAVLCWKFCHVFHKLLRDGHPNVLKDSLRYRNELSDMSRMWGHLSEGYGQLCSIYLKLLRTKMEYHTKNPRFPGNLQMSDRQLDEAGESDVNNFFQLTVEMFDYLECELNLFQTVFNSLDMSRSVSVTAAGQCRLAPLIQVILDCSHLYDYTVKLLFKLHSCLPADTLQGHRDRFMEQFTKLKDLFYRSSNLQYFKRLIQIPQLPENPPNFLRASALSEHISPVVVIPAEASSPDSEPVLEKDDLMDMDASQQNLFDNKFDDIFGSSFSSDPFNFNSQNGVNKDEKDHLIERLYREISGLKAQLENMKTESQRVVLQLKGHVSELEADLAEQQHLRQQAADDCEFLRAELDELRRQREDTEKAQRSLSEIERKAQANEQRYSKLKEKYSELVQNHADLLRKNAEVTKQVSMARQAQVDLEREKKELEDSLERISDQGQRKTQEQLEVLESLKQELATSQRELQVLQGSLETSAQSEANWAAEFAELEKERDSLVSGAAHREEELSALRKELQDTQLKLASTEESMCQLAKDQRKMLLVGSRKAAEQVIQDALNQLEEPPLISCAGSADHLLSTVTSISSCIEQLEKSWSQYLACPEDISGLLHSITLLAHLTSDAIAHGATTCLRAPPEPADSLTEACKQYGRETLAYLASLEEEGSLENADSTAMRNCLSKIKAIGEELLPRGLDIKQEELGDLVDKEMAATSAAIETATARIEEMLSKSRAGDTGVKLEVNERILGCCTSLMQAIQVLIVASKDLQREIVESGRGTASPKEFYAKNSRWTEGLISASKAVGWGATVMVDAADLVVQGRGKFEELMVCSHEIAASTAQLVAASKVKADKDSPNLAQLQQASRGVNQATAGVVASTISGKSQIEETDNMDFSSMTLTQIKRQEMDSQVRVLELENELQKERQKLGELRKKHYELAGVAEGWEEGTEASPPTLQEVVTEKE
# Sequence of UniProt Q9UKN8 (Q9UKN8 whole entry, looked up): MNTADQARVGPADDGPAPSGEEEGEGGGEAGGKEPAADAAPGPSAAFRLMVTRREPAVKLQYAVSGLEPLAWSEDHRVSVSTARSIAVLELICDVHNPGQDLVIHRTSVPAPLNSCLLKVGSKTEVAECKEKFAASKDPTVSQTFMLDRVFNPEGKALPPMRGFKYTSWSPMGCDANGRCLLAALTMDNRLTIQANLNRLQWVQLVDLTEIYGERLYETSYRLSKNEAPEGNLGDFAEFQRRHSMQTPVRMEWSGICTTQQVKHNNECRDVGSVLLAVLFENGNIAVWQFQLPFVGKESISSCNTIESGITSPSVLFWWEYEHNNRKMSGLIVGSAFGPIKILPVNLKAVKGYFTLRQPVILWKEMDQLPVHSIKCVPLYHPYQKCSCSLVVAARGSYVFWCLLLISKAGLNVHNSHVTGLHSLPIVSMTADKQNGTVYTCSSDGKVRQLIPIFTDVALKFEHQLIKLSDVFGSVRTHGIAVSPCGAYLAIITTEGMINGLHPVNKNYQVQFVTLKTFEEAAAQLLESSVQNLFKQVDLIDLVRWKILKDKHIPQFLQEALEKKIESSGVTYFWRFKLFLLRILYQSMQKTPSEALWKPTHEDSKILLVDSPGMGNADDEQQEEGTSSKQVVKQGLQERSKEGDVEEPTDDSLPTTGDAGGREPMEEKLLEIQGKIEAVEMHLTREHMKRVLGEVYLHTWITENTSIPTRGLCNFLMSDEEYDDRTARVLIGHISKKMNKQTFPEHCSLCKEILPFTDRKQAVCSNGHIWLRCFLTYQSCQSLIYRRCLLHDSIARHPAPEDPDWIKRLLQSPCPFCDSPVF
Target,log2 fold change (erlotinib),log2 fold change [1],log2 fold change [2],log2 fold change [3],log2 fold change [4],log2 fold change [5],log2 fold change [6],log2 fold change [7],log2 fold change [8],log2 fold change [9],log2 fold change (IRAK-1-4 Inhibitor I),log2 fold change (ibrutinib),log2 fold change [10],log2 fold change (ralimetinib),log2 fold change [11],log2 fold change [12],log2 fold change [13],log2 fold change (pinometostat),log2 fold change [14],log2 fold change [15]
GMEB1 (UniProt Q9Y692),0.106,0.071,0.012,-0.005,-0.006,0.009,-0.027,-0.089,0.004,0.036,-0.033,-0.031,-0.021,0.01,-0.039,-0.044,-0.031,0.022,0.011,-0.297 (active)
GOPC (UniProt Q9HD26),0.016,0.051,-0.284,-0.178,-0.027,-0.147,-0.008,0.265,-0.036,0.06,-0.119,-0.104,0.03,0.259,-0.04,0.046,0.083,0.174,-0.118,0.085
GTF3C4 (UniProt Q9UKN8),-0.016,0.065,0.026,0.003,0.025,-0.005,0.003,-0.022,-0.026,0.027,-0.002,0.032,-0.051,-0.045,0.035,0.038,0.035,0,-0.047,-0.041
GLS isoform 3 (UniProt O94925),0.09,0.156,-0.041,-0.094,0.027,0.004,0,-0.082,-0.11,-0.12,0.011,-0.15,-0.046,-0.19,-0.547 (active),-0.034,-0.04,-0.088,0,-0.068
GBF1 (UniProt Q92538),-0.012,0.077,-0.049,-0.022,0.075,0.028,-0.036,0.033,-0.026,-0.052,-0.033,-0.049,-0.044,0.017,-0.05,-0.088,0.015,0.115,-0.016,0.007
FDXR isoform 7 (UniProt P22570),0.092,0.033,0.109,-0.126,0.076,-0.13,0.064,0,0.025,0.019,0.031,0.046,-0.086,-0.015,-0.27 (active),-0.091,0.015,-0.024,-0.033,0.125
HIP1 (UniProt O00291),0.018,0.033,0.046,-0.004,0.018,-0.056,0.011,-0.166,-0.209,0.09,-0.002,0.083,-0.07,-0.003,-0.035,-0.056,0.079,0.045,0.074,0.038
FNTA (UniProt P49354),0.245,-0.033,0.116,-0.017,0.075,-0.009,0.051,-0.034,0.065,0.106,0.052,0.107,0.081,-0.05,-0.023,0.016,-0.031,-0.018,-0.023,-0.074
